G9a inh: blocks human histone lysine methyltransferase G9a | Potency, µM (top dose mostly 102 µM), without a hit: at the top dose activity, negative = inhibition, hits mostly inhibitors | Q96KQ7 | G9a H3K9 monomethylation, AlphaScreen, 2 h | 8.8% of 350,000 active; also: % is scaled to controls: 0 for no effect and ±100 for the full control effect; nearly all actives have a fitted effect of over 75% in size
Target sequence (Q96KQ7 913-1193 limits assumed): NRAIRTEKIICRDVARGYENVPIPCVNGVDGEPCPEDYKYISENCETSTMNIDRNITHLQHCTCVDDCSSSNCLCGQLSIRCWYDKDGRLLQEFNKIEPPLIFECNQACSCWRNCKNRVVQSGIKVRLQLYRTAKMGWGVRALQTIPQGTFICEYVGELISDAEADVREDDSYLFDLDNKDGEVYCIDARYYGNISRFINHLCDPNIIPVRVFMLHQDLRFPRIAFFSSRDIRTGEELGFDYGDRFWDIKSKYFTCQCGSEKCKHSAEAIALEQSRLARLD
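G9a (20 nM) was preincubated 15 min with compound, then reacted 2 h at room temperature with 500 nM biotin-H3K9 peptide and 20 µM SAM. Monomethyl-H3K9 detected by AlphaScreen using anti-H3K9me1 antibody.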
L3MBTL1 block: L3MBTL1 (human) inhibition | 0.66% of 230,000 active | Potency, µM (highest dose often 57.1 µM), inactives show top-dose activity, negative = inhibition, usual class: inhibitors | AlphaScreen L3MBTL1–H3K9me1 peptide binding; also: % is scaled to controls: 0 for no effect and ±100 for the full control effect; nearly all actives have a fitted effect of over 60% in size
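First, the protein-peptide complex forms for 30 min at room temperature (L3MBTL1 50 nM, biotinylated H3K9me1 peptide 75 nM). Next, compounds are pin-transferred and incubated 30 min. Finally, AlphaScreen beads are added and read after 30 min.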
HP1b binding inh: inhibitors of HP1-beta chromodomain binding to methylated histone tails. AlphaScreen HP1-beta / biotin-H3K9me3 peptide binding. Potency, µM (series often up to 114 µM), for inactives: top-dose activity change, negative = inhibition, actives largely listed as inhibitors. 0.56% of 390,000 active; also: nearly all actives have a fitted effect of over 70% in size
Target sequence (P83916 whole entry, looked up): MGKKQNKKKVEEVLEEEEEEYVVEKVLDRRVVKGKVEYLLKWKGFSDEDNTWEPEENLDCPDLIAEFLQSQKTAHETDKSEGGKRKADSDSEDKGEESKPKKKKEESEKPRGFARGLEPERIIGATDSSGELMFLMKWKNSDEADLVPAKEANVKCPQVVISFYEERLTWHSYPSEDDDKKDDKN
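AlphaScreen: HP1-beta (50 nM) preformed 30 min with biotin-H3(1-18)K9me3 peptide (50 nM) in PBS pH 7.4, 0.01% Tween-20. Compound added for 30 min at RT, then streptavidin donor/nickel chelate acceptor beads (10 ug/mL) for 30 min.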
JMJD2A Tudor: blocks the human JMJD2A Tudor domain; Potency, µM (doses to about 114 µM), for the others: at the highest dose activity change, negative = inhibition, most hits filed as inhibitors; AlphaScreen JMJD2A-Tudor / H3K4me3 peptide binding; 4.4% of 390,000 active; O75164; also: % is scaled to controls: 0 for no effect and ±100 for the full control effect; nearly all actives have a fitted effect of over 50% in size
Sfp inh: Sfp phosphopantetheinyl transferase inhibition. Biochemical Sfp PPTase activity, qHTS. 3.5% of 310,000 active. AID 1490. Potency, µM, inactives show largest response in the series, negative = inhibition, actives largely listed as inhibitors. Q9F4F7;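 also: the enzyme is Sfp with the accession as filed and its product quenches rhodamine fluorescence; 0% = enzyme reaction without inhibitor and -100% = no enzyme wells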
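Sfp 15 nM + cpd, 15 min RT; start w/ rhodamine-CoA 5 uM, BHQ-2-YbbR 12.5 uM (final); 50 mM Hepes pH 7.6, 10 mM MgCl2, 0.01% NP-40, 0.01% BSA; read 525/598 nm at 0 and 30 min.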
BAZ2B block: BAZ2B (human) inhibition; Potency, µM (doses to about 114 µM), for inactives: at the highest dose activity change, negative = inhibition, most hits filed as inhibitors; Q9UIF8; AlphaScreen BAZ2B-H3K14Ac peptide displacement; 4.4% of 360,000 active; also: % is scaled to controls: 0 for no effect and ±100 for the full control effect; nearly all actives have a fitted effect of over 60% in size
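AlphaScreen displacement: compounds (up to 110uM) incubated 30 min at room temperature with a preformed 50 nM BAZ2B/50 nM biotinylated H3K14Ac peptide complex in PBS pH 7.4 with Tween-20. Donor and acceptor beads at 10 ug/mL final added, 20 min light-protected before reading.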
* hit, by the source's call; u = inconclusive; x = not tested or not shown; [ ] = another dose, or the depositor's remark. Hits are enriched below; roughly 12% of the tested compounds scored in any of these assays. Calls follow the shape of the dose curve; as a rule, active = well fitted curve in the direction sought with a large enough effect; inconclusive = small, poorly fitted or top-dose-only effect, or another doubt; inactive = no such curve, though single readings can be large; an effect the other way counts as inactive or inconclusive. Potency is read from the fitted curve at half-maximal effect.

SMILES	G9a inh	L3MBTL1 block	HP1b binding inh	JMJD2A Tudor	Sfp inh	BAZ2B block
c1cncc(CNc2nc(-c3ccoc3)nc3ccccc23)c1	x	x	x	x	40µM*	x
CCOC(=O)c1ccc(NC(=O)C(CC)Sc2nc3ncccc3o2)cc1 (stereo unspecified)	7%[59 µM]	x	u	-16%	x	-5%
CC(=O)C1=C(O)C(=O)N(c2ccc(Br)cn2)C1c1ccccc1[N+](=O)[O-] (stereo unspecified)	40µM*	x	41%	-22%	-27%	-30%
O=C(CSc1nc2ccccc2nc1Cc1ccccc1)N1CCc2ccccc21	8%[59 µM]	x	21%[57 µM]	-11%	x	7%
O=S(=O)(O)c1cccc(N=Nc2c(O)ccc3ccccc23)c1	x	x	u	u	u	11µM*
C#CCOCCOCCOCCNc1nc(N2CCN(C(=O)[C@H](CCCCN)n3cc([C@@H](N)C(C)CC)nn3)CC2)nc(N2CCN(C(=O)[C@H](Cc3cc4ccccc4[nH]3)n3cc([C@@H](N)C(C)CC)nn3)CC2)n1 (stereo partly specified)	x	-10%	-19%	50µM*	x	x
CCC(CC)c1nnc(NC(=O)COc2ccc3c(c2)OCO3)s1	8.9µM*	x	u	u	25µM*	u
O=C(Cc1cccs1)NCc1cccc(Cl)c1	26%	x	48%	89µM*	13%	6%
Cn1ccc2cc(-c3csc(N4CCC(C(N)=O)CC4)n3)ccc21	-25%[12.7 µM]	-5%	50%	-7%	x	50µM*
COc1ccc(CNS(=O)(=O)c2ccc(-c3cc(C(F)(F)F)on3)s2)cc1OC	-10%[59 µM]	x	28%	-1%	x	-9%
O=C(Nc1ccccc1)C(Cl)C(=O)c1ccccc1 (stereo unspecified)	4%[0.501 µM]	0%[2.29 µM]	-10%	-10%	14µM*	3%
CC[N+](C)(CC)CC(O)COCC1COc2ccccc2O1 (stereo unspecified)	6.3µM*	7%	0%	-23%	11%	5%
CSc1ccc(CCNC(=O)CSc2ccsc2[N+](=O)[O-])cc1	18%	-13%	33%	-24%[57.1 µM]	17%	-29%
O=C(Nc1ccncc1)c1cncc(Br)c1	u	-8%	32%	-20%	-3%	-29%
COc1cc(NS(=O)(=O)c2ccc(NC(=S)NC(=O)c3sc4ccccc4c3Cl)cc2)nc(OC)n1	u	u	u	-33%	50µM*	50µM*
Cc1c(S(=O)(=O)c2ccccn2)c(N)n(Cc2cccc(Cl)c2)c1C	28µM*	-25%	37%	-25%	u	-30%
CC(C)c1nnc(N2C(=O)C(O)=C(C(=O)c3cccs3)C2c2ccccc2)s1 (stereo unspecified)	25µM*	2%[11.4 µM]	8%	-28%	u	79µM*
COc1cccc(NS(=O)(=O)c2ccc3c(c2)n(C)c(=O)n3C)c1	-1%[59 µM]	x	41%	-3%	x	u
O=C(COc1ccccc1F)Nc1ccc2nc(SCC(=O)N3CCOCC3)sc2c1	-2%[59 µM]	x	46%	0%	x	-26%
Cc1ccc(/C=C/C(=O)Nc2ccc(Oc3ccccc3)cc2)o1	11µM*	-7%	u	-33%	28µM*	u
C/C(=C\C(=S)Nc1ccccc1)Nc1ccc2ccccc2c1	-49%[59 µM]	u	u	79µM*	u	25µM*
C/C(=N\NC(=O)COc1ccccc1-c1ccccc1)c1cccnc1	-13%	-9%	29%	-5%	4%	-19%
CCCNC(=O)N1CCN(c2ncccn2)CC1	15%[59 µM]	24%[11.4 µM]	30%	-8%	-2%	7%
CCS(=O)(=O)CCSc1nc2ccccc2o1	1%[59 µM]	26%[11.4 µM]	13%	-6%	14%	7%

Bioassay records as filed in PubChem BioAssay.
